{
  "source": "paper PMC7862700",
  "about": "“An all-to-all approach to the identification of sequence-specific readers for epigenetic DNA modifications on cytosine”",
  "assay_in_all_cases": "DAPPL (digital affinity profiling via proximity ligation, sequencing); 10 mM Tris-HCl pH 7.5, 50 mM NaCl, 1 mM DTT, 4% glycerol, room temperature, 30 min; GST-TFs on glutathione beads, 16-mer random dsDNA library, 0.1% formaldehyde crosslink after washing; high values mean tight binding",
  "conditions_in_all_cases": "protein: recombinant; tags: N-terminal GST; dsDNA, one strand shown",
  "key": {"[1]": {"target": "ETV1 (Homo sapiens, UniProt P50549 1-477)", "sequence (P50549 whole entry, the tested form may be a part)": "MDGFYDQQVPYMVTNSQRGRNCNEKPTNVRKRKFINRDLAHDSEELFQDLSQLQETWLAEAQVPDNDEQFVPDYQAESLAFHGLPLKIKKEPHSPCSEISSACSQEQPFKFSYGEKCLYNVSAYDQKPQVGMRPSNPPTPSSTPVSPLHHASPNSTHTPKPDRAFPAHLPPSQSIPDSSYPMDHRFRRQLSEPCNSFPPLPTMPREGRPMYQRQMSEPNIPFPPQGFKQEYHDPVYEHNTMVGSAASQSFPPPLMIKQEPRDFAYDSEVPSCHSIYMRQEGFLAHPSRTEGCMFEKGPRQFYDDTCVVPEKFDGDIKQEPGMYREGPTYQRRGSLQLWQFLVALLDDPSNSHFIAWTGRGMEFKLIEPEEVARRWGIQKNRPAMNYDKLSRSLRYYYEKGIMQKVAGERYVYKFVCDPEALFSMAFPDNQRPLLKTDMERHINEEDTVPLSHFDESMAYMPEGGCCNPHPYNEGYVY", "outline": "(§1)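 GST fusions of human transcription factors were expressed in yeast and captured with glutathione beads. Once given DNA barcodes and pooled alongside a tag-only sample, they were incubated for 30 min at room temperature with 200 nmole of a random double-stranded 16-mer DNA library in Tris/NaCl/DTT/glycerol buffer, then washed, crosslinked (0.1% formaldehyde), proximity-ligated, PCR-amplified and sequenced on an Illumina NextSeq500. The binding signal of each hexamer is its read frequency for a factor divided by its frequency for the tag-only sample.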"}, "[2]": {"target": "T1, ERF (Homo sapiens, UniProt P50548 1-548)", "T1 sequence": "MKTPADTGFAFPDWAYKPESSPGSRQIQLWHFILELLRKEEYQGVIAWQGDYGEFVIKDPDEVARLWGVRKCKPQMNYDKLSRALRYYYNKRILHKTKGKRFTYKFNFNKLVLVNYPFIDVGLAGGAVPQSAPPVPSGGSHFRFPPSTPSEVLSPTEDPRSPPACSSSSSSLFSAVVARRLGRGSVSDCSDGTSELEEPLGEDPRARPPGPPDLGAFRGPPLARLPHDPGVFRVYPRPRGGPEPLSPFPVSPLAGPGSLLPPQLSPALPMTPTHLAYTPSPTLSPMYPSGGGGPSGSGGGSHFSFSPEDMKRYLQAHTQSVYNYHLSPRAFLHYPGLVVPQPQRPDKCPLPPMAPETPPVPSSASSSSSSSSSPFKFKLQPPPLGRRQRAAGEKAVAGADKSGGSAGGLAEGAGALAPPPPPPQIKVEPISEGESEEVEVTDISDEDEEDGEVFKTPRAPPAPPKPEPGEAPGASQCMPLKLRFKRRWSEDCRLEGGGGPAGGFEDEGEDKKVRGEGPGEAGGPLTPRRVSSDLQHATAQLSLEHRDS", "outline": "as §1"}, "[3]": {"target": "T2, ETV3L (Homo sapiens, UniProt Q6ZN32 1-361)", "T2 sequence": "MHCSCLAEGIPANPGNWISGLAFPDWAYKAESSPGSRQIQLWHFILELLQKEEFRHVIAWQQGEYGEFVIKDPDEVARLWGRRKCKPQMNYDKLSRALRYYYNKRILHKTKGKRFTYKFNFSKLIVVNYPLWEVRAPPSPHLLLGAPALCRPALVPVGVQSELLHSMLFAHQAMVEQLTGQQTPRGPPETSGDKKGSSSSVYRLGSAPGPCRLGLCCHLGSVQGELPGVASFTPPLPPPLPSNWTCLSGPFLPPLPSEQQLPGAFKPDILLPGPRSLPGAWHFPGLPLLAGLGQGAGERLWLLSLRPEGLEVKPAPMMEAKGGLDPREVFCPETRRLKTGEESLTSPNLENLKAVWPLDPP", "outline": "as §1"}, "[4]": {"target": "T3, ETS2 (Homo sapiens, UniProt P15036 1-469)", "T3 sequence": "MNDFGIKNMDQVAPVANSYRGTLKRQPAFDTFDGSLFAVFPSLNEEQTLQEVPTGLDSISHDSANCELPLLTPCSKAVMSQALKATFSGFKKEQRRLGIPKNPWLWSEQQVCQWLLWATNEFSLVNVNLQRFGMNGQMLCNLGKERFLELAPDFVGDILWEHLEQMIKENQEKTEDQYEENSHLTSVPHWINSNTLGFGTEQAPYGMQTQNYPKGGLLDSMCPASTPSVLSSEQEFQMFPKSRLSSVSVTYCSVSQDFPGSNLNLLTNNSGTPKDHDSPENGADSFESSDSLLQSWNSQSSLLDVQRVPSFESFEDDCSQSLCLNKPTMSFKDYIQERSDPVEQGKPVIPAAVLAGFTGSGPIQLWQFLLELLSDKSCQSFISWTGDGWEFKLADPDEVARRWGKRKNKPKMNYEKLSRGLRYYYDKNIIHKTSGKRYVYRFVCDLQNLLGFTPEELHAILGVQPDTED", "outline": "as §1"}, "[5]": {"target": "T4, SPDEF (Homo sapiens, UniProt O95238 1-335)", "T4 sequence": "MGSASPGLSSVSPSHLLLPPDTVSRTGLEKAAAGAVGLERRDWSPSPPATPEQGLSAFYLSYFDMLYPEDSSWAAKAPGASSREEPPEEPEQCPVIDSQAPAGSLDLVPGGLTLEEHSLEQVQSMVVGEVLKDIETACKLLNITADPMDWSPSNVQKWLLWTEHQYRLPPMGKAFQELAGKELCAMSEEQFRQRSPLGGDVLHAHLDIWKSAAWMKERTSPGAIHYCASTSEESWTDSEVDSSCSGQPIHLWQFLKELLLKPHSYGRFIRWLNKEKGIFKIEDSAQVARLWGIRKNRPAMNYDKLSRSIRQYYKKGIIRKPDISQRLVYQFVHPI", "outline": "as §1"}, "[6]": {"target": "T5, ETV7 (Homo sapiens, UniProt Q9Y603 1-341)", "T5 sequence": "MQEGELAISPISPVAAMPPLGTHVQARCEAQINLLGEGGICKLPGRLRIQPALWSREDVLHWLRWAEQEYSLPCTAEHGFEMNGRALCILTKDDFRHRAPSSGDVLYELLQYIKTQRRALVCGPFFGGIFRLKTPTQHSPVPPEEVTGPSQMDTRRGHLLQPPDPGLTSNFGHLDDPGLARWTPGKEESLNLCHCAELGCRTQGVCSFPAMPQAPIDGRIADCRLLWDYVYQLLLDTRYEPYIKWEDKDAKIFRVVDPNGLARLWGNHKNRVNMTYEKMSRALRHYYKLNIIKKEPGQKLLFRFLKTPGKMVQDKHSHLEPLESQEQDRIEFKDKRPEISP", "outline": "as §1"}, "[7]": {"target": "T6, ELF5 (Homo sapiens, UniProt Q9UKW6-2 1-255)", "T6 sequence": "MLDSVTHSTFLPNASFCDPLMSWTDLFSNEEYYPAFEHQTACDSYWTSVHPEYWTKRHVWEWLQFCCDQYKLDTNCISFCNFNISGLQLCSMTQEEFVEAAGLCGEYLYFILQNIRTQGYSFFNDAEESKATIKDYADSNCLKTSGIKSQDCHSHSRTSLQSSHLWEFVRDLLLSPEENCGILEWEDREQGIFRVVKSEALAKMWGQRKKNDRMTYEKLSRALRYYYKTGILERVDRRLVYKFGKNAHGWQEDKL", "outline": "as §1"}, "[8]": {"target": "T7, ETV3 (Homo sapiens, UniProt P41162-2 1-143)", "T7 sequence": "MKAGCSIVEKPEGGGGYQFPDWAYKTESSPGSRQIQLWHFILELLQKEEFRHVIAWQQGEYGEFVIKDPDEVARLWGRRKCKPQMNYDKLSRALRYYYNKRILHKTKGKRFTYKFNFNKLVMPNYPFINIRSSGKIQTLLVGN", "outline": "as §1"}, "[9]": {"target": "ETV6 (Homo sapiens, UniProt P41212 1-452)", "sequence (P41212 whole entry)": "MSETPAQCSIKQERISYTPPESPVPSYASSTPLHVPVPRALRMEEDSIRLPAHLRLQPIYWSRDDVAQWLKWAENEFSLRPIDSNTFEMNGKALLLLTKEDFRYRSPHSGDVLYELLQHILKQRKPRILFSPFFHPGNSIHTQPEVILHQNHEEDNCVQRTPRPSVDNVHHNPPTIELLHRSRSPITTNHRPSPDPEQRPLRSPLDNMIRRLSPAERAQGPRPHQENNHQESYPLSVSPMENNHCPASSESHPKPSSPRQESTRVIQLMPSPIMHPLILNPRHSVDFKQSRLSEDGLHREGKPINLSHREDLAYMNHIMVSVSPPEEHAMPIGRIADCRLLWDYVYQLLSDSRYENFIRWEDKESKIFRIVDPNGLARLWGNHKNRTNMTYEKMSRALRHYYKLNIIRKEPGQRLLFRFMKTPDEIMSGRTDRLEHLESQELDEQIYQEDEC", "outline": "as §1"}},
  "data": [
    {"sequence": "CTTCGA", "values": [
      {"measurement": "binding signal", "setting": "[1]", "result": "1.35 fold enrichment (6-mer frequency, TF over GST control)"},
      {"measurement": "binding signal", "setting": "[2]", "result": "1.41 fold enrichment (6-mer frequency, TF over GST control)"},
      {"measurement": "binding signal", "setting": "[3]", "result": "1.37 fold enrichment (6-mer frequency, TF over GST control)"},
      {"measurement": "binding signal", "setting": "[4]", "result": "1.36 fold enrichment (6-mer frequency, TF over GST control)"},
      {"measurement": "binding signal", "setting": "[5]", "result": "1.3 fold enrichment (6-mer frequency, TF over GST control)"},
      {"measurement": "binding signal", "setting": "[6]", "result": "1.44 fold enrichment (6-mer frequency, TF over GST control)"},
      {"measurement": "binding signal", "setting": "[7]", "result": "1.27 fold enrichment (6-mer frequency, TF over GST control)"},
      {"measurement": "binding signal", "setting": "[8]", "result": "1.16 fold enrichment (6-mer frequency, TF over GST control)"},
      {"measurement": "binding signal", "setting": "[9]", "result": "1.43 fold enrichment (6-mer frequency, TF over GST control)"}
    ]}
  ]
}
